# This is a sample that favours compounds with a hit; in the whole collection about 10% have one here.
# HP1b chromo inh = HP1-beta chromodomain-methylated histone interaction inhibition; AlphaScreen HP1-beta / biotin-H3K9me3 peptide binding; Potency, µM (titrated, usually from 114 µM), for the others: top-dose activity change, negative = inhibition, actives largely listed as inhibitors; actives 0.56% (n = 390,000); AID 540317; note: nearly all actives have a fitted effect of over 70% in size
#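 Compound inhibition of the preformed complex between 50 nM HP1-beta and 50 nM biotinylated H3K9me3 peptide was read by AlphaScreen. Buffer was PBS pH 7.4 with 0.01% Tween-20. Incubations ran 30 min at room temperature, with 10 ug/mL donor/acceptor beads.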
# GLS inhibitor = blocks human kidney-isoform glutaminase activity. GLS enzymatic activity, qHTS titration. Potency, µM (series often up to 45.5 µM), inactives show at the highest dose activity change, negative = inhibition, actives largely listed as inhibitors. AID 624170. actives 0.21% (n = 410,000); note: % is set by controls: 0 for no effect and ±100 for the full control effect
# Target sequence (O94925 whole entry, looked up, canonical isoform): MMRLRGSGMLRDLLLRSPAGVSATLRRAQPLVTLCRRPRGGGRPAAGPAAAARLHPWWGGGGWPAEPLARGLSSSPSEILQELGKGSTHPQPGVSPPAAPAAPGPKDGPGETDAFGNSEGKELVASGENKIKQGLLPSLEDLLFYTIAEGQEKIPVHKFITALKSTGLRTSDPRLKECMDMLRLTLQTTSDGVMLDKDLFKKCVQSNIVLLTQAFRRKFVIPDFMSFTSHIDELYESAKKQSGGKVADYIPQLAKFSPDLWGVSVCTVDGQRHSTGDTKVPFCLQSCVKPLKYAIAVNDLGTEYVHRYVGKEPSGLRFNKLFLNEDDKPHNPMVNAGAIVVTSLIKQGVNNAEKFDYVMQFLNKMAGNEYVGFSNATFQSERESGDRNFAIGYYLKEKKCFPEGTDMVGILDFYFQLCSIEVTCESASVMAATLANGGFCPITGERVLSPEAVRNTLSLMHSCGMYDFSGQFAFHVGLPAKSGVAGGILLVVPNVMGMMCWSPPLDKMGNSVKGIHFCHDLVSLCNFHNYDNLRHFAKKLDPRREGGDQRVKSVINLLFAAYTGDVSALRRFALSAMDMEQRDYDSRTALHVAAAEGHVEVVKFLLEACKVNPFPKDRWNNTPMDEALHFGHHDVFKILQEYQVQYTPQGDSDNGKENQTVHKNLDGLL
#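 Assay buffer: 45 mM KH2PO4 pH 8.2, 0.02% Tween-20. hKGA acts on L-glutamine (1 mM solution added); product glutamate is reported by an oxidase/peroxidase Amplex Red coupling, with fluorescence taken at baseline and 30 min.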
# G9a block = blocks human histone lysine methyltransferase G9a; G9a H3K9 monomethylation, AlphaScreen, 2 h; Potency, µM (series often up to 102 µM), for the others: at the top dose activity, negative = inhibition, hits mostly inhibitors; AID 504332; Q96KQ7; actives 8.8% (n = 350,000); note: % is set by controls: 0 for no effect and ±100 for the full control effect; nearly all actives have a fitted effect of over 75% in size
#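 Signal arises when biotinylated H3K9 peptide, once monomethylated, bridges streptavidin donor and antibody-captured acceptor beads. Enzyme at 20 nM was preincubated 15 min with test compounds; peptide 500 nM and SAM 20 uM then reacted for 2 h.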
# BAZ2B inh = blocks human BAZ2B. actives 4.4% (n = 360,000). AlphaScreen BAZ2B-H3K14Ac peptide displacement. Potency, µM (titrated, usually from 114 µM), for inactives: at the highest dose activity change, negative = inhibition, actives largely listed as inhibitors; note: % is set by controls: 0 for no effect and ±100 for the full control effect; nearly all actives have a fitted effect of over 60% in size
#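 Multi-concentration screen (max 110 uM) measuring displacement of acetylated histone H3 peptide from BAZ2B by AlphaScreen, using 50 nM protein, 50 nM peptide and 10 ug/mL streptavidin donor plus Ni-chelate acceptor beads.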
# JMJD2A Tudor = blocks the human JMJD2A Tudor domain | O75164 | AlphaScreen JMJD2A-Tudor / H3K4me3 peptide binding | Potency, µM (series often up to 114 µM), for inactives: at the highest dose activity change, negative = inhibition, actives largely listed as inhibitors | actives 4.4% (n = 390,000) | AID 504339; note: % is set by controls: 0 for no effect and ±100 for the full control effect; nearly all actives have a fitted effect of over 50% in size
# Starred values were filed as active, the others as inactive; ? = inconclusive; / = not tested or not shown; [ ] = dose if it differs, or a comment. Calls come from the whole dose curve; as a rule, active = well fitted curve in the direction sought with a large enough effect; inconclusive = small, poorly fitted or top-dose-only effect, or another doubt; inactive = no such curve, though single readings can be large; an effect the other way counts as inactive or inconclusive. Potency is the fitted concentration of half-maximal effect.
SMILES,HP1b chromo inh,GLS inhibitor,G9a block,BAZ2B inh,JMJD2A Tudor
COc1ccccc1CNc1ncnc2ccc(-c3ccccc3C#N)cc12,/,/,-41.3%[0.501 µM],/,/
Cc1cc2nc(-c3cccc(NC(=O)c4cccc5ccccc45)c3)oc2cc1C,37.8%,2.6%,9.6%[59 µM],-1.0%,-7.5%
CCNC(=O)NC(=O)COC(=O)c1ccccc1SCC(=O)NC(=O)NCC,?,?,44.7µM*,-2.1%,?
COc1ccccc1CN1CCCC2(CCN(C(=O)c3cccn3C)CC2)C1,/,/,7.2%[12.7 µM],/,/
COc1ccc(Nc2nnc(-c3ccc(C)c(S(N)(=O)=O)c3)c3ccccc23)cc1,-2.9%,-1.3%,-54.7%[59 µM],-25.5%,?
CNC(=O)C1C(=S)NC(N)=C(C#N)C1c1ccccc1 (stereo not given),-19.2%,-26.1%,12.6µM*,-10.6%,25.1µM*
CNC(=O)c1ccc(NC(=O)CN2c3cccc4cccc(c34)S2(=O)=O)cc1,-3.1%,5.5%,44.7µM*,-0.5%,-16.3%
CC(=O)Nc1ccc(NC(=O)C(C)OC(=O)c2cccc(S(=O)(=O)N3CCCCC3)c2)cc1 (stereo not given),22.7%,5.8%,?,-11.2%,-8.0%
S=c1[nH]c2cc3c(cc2[nH]1)OCCO3,2.6%,-24.7%,3.55µM*,-13.4%,-31.8%
COc1cc(C2SCCS2)cc(Br)c1Oc1ncccc1[N+](=O)[O-],?,-11.6%,10µM*,?,?
Cc1ccc(-c2nc3c4ccccc4ccn3c2CN2CCCCC2)cc1,1.7%,7.6%,?,50.1µM*,?
Cc1ccc(C)c(SCC(=O)Nc2cc(C)nn2-c2ccc(F)cc2)c1,/,/,11.2µM*,6.8%,/
O=C(Nc1ccc(Cl)c(Cl)c1)c1cc(S(=O)(=O)N2CCN(c3cccc(Cl)c3)CC2)ccc1F,-3.1%,0.1%,-2.7%[59 µM],4.6%,-18.7%
COc1ccc(N2CCN(C(=O)CSc3nc(C)cs3)CC2)cc1,9.2%,3.8%,44.7µM*,-7.4%,-26.5%
COc1cc2[nH]c(=S)nc(NCCC(C)C)c2cc1OC,-0.2%,-11.7%,17.8µM*,?,25.1µM*
Clc1ccc(C2=NCCN2)cc1,31.9%,2.3%,5.5%[59 µM],?,-8.7%
O=C(c1noc2c1CCCCC2)N1CCN(C(c2ccccc2)c2ccccc2)CC1,45.9%,6.6%,/,/,-3.7%[11.4 µM]
O=C(c1ccc(N2CCOCC2)cc1)N1CCCC(Nc2ccccc2)C1 (stereo not given),25.7%,?,-0.6%,-8.6%,?
COc1ccc2cc(C(=O)CS(=O)(=O)c3ccccc3)c(=O)oc2c1,9.3%[57 µM],5.8%,20.4%,-18.9%,-5.3%
O=C(Nc1ccccc1Cl)c1ccccc1,21.4%,5.1%,-7.9%,/,3.1%
Cn1cccc1C(NC(=O)c1ccccc1)C(Cl)(Cl)Cl (stereo not given),0.8%,-0.8%,44.7µM*,?,-26.4%
CC(=O)C1=C(O)C(=O)N(c2ccc(Br)cc2)C1c1ccccc1[N+](=O)[O-] (stereo not given),-11.8%,7.6%,39.8µM*,-3.8%,-30.2%
COc1ccccc1N1CCN(C(=O)C2CCN(C(=O)c3ccccc3Cl)CC2)CC1,36.6%,11.1%,/,-2.1%,-6.2%
CC(/C=C1\SC(=S)N(NC(=O)c2ccccc2C)C1=O)=C\c1ccccc1,?,-1.2%,28.2µM*,?,?
CCCCCCCCN1C(=O)[C@H](CC(=O)NCCCOCCCC)C[C@@]2(C(=O)OCC)CCCC=C12,/,2.4%,/,/,/
SMILES,HP1b chromo inh,GLS inhibitor,G9a block,BAZ2B inh,JMJD2A Tudor
O=[N+]([O-])c1ccc(N2CCN(Cc3ccc(Br)o3)CC2)cc1,?,-4.3%,?,79.4µM*,22.4µM*
COc1ccc(NC(=O)c2ccccc2[N+](=O)[O-])cc1,30.2%,-13.7%,18.9%[59 µM],3.3%,-7.9%
CN(CC(=O)NCc1ccco1)S(=O)(=O)c1cccc2cccnc12,37.3%,-6.1%,70.8µM*,-7.8%,-12.4%
COC1CC(NC(C)=O)C(OC(=O)c2ccccc2)C(CBr)O1 (stereo not given),/,-5.1%,/,/,/
CCOC(=O)c1sc2cc([N+](=O)[O-])cc(SCC(C)C)c2c1N,?,0.8%,-34.0%[59 µM],-8.9%,39.8µM*
CCOc1ccc(C2C(C(=O)c3ccco3)=C(O)C(=O)N2CCN2CCOCC2)cc1OCC (stereo not given),23.5%,3.5%,39.8µM*,-20.4%[57.1 µM],-16.2%
CCCCn1c(-c2ccc(OC(F)F)cc2)nc2c1c(=O)[nH]c(=O)n2CC(C)C,38.3%,-0.7%,50.1µM*,24.1%,-5.5%
CC1CCN(C2CC(=O)N(c3ccccc3)C2=O)CC1 (stereo not given),61.7%,-0.4%,28.2µM*,-21.5%,-0.7%
CC(=C/c1ccco1)/C=N/N1CCN(c2ccccc2)CC1,20.1%,/,-8.1%,?,11.6%
CC(C)C[C@@H](CN)NC(=O)c1nc[nH]c1C(=O)N[C@@H](C)C(=O)CNC[C@H](CC(C)C)NC(=O)c1nc[nH]c1C(=O)N[C@@H](Cc1ccccc1)C(=O)O,48.3%,?,/,/,79.4µM*
Cc1ccc(SCC(=O)N2CCN(S(=O)(=O)c3cccs3)CC2)cc1,36.3%,10.6%,/,/,-8.9%
CC(=O)N1N=C(c2ccc([N+](=O)[O-])cc2)CC1c1ccccc1Cl (stereo not given),?,2.5%,50.1µM*,?,?
CCOc1ccccc1NC(=O)C(=O)N/N=C/c1ccc([N+](=O)[O-])cc1,27.6%,-3.6%,-0.7%,-9.6%,3.8%
O=C1c2ccccc2C(=O)N1Cc1ccc2c(c1)OCO2,33.3%,1.3%,-5.2%[12.7 µM],16.8%,27.7%
Cc1ccc(NP(=O)(c2ccc(N(C)C)cc2NC(=O)c2cccs2)N2CCOCC2)cc1Cl (stereo not given),-5.2%,-2.1%,79.4µM*,-35.7%,?
Cc1ccc(SCC(c2ccccc2)N2CCN(C)CCC2=O)cc1 (stereo not given),7.2%,/,/,/,-23.4%
COc1ccc(-c2n[nH]c(=S)n2-c2ccc(C)cc2)cc1,-3.2%,-18.3%,0.891µM*,-15.0%,?
O=C(C1=C[C@H](C2CC2)C[C@H](OCc2ccc(CO)cc2)O1)N1CCOCC1,29.9%,2.4%,1.5%[59 µM],-6.2%,-3.5%
O=C(Nc1ccc(Cl)cc1)c1cc2c(cc1O)[nH]c1ccccc12,-3.7%,12.6µM*,?,-21.3%,-11.1%
COc1ccc(C2C(C(=O)N3CCOCC3)CCC(=O)N2c2ccc(OC)cc2)cc1 (stereo not given),19.9%,-0.9%,-0.9%[12.7 µM],18.5%,-15.4%
CCC(C(=O)C(C)C(O)C(C)CCc1ccc(C)c(O)c1C(=O)O)C1OC(CC)(C2CC[C@@](O)(CC)C(C)O2)CC1C (stereo not given in full),/,-23.2%,-3.5%[2.33 µM],/,/
C=CCn1c(=O)c2c(nc(Br)n2Cc2ccccc2Cl)n(C)c1=O,-10.8%,-20.8%,-3.3%[59 µM],-2.9%[57.1 µM],-6.9%[11.4 µM]
COc1ccc(CN2CCCCC2C(=O)Nc2ccc(OC)c(OC)c2)cc1OC (stereo not given),15.9%,-20.7%,-8.7%,-8.5%,-18.2%

# Screening results deposited in PubChem BioAssay by National Center for Advancing Translational Sciences (NCATS).
